Measurements taken from PubChem BioAssay AID504427 (National Center for Advancing Translational Sciences (NCATS), 2011).
The other results are listed elsewhere or left out. Active and inactive are the calls of the source.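 How the source made its calls: active means compound that inhibits Clk2 kinase in the dose series, with an IC50 potency reported; inactive means no inhibition seen.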

What follows are compounds tested against Dual specificity protein kinase CLK2 (Homo sapiens) (UniProt P49760) (assay: Kinase Inhibition Study on Inhibitors of CDC-like Kinase 2 (Reaction Biology data)). Details: Reaction Biology kinase assay, 10 uM ATP.
From the text: NIH Molecular Libraries Probe Production Centers Network [MLPCN] NIH Chemical Genomics Center [NCGC] MLPCN Grant: 1R03MH084827-01 Assay Submitter (PI): Tom Misteli NCGC Assay Overview: Alternative splicing of pre-mRNAs plays a major role in the regulation of eukaryotic gene expression. Alternative splicing is now thought to be one of the primary reasons for the complexity of higher organisms leading to an average of three protein isoforms per gene. Aberrant splicing can lead to a number of diseases and is known to play a role in rare genetic diseases such as progeria syndrome. Hutchinson-Gilford Progeria Syndrome (HGPS) is a pediatric premature aging disease caused by a spontaneous mutation in the lamin A/C (LMNA) gene due to a single point mutation in the lamin A gene effecting 1 in 4 million people. To identify both specific splicing modulators of the lamin A gene as well as general splicing modulators, a cell-based HTS assay was developed using a minigene reporter system (AIDs, 1459 & 1487). […] This AID summarizes the characterization of lead compounds in Clk2.
All kinase reactions were performed using 10 uM ATP in the assay. 100% activity was taken from kinase reactions with DMSO alone (the vehicle used for compound stock solutions).

Chain of Dual specificity protein kinase CLK2 (Homo sapiens) (P49760 whole entry, looked up, canonical isoform): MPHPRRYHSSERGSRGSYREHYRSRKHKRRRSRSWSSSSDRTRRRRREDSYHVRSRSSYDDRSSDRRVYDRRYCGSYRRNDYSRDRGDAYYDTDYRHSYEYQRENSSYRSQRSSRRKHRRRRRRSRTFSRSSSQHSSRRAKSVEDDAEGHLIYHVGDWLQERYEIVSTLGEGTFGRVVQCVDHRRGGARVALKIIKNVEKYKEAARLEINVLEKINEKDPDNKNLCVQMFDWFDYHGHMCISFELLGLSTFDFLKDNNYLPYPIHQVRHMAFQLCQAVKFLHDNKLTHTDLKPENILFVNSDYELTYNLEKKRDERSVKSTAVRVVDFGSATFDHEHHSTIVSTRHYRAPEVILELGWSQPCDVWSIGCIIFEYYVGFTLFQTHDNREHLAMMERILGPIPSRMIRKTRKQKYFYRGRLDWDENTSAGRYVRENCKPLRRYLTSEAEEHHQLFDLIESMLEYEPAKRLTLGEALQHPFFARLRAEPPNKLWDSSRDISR

Potency, active:
c1coc(CCNc2ncnc3ccc(-c4ccc5c(c4)OCO5)cc23)c1 0.801 µM
c1nc(N2CCOCC2)c2cc(-c3ccc4c(c3)OCO4)ccc2n1 1.67 µM
CC(Nc1ncnc2ccc(-c3ccc4c(c3)OCO4)cc12)c1ccco1 (centres undefined) 8.37 µM
CN(Cc1cncn1C)c1ncnc2ccc(-c3ccc4c(c3)OCO4)cc12 15 µM
